Inconclusive results are not listed. Calls of active or inactive are those of the source. Calls follow the shape of the dose curve; as a rule, active = well fitted curve in the direction sought with a large enough effect in the signal ratio in the repeat runs (not every such curve was filed as active); inconclusive = weak or mixed curves, or a change in a side signal; inactive = no such curve, though single readings can be large or run the other way; the % refers to the signal ratio.
assay: qHTS assay to identify small molecule agonists of the NFkB signaling pathway (AID 1159509); conditions: NFkB-bla ME-180 cells, beta-lactamase FRET ratio, 5 h; series mostly up to 61 µM
Text: National Center for Advancing Translational Sciences [NCATS]
NIH Chemical Genomics Center [NCGC]
U.S. Environmental Protection Agency [EPA]
National Institutes of Environmental Health Sciences [NIEHS]
National Toxicology Program [NTP]
U.S. Food and Drug Administration [FDA]
Transcription factors and their stimulated target gene expression play pivotal roles across many cellular processes including responses to environmental stimuli. Proper regulation of associated pathways is critical to maintain cell health and function. Constitutive activation of transcription factor pathways has been implicated in tumors as it may block cellular functions such as apoptosis and lead to invasion and metastasis. One important transcription factor that stimulates gene expression in response to cytokines, UV radiation, and other stimuli is nuclear factor-kappa B (NFkB). To measure activation of the NFkB pathway, the CellSensor NFkB-bla ME-180 cell line (Life Technologies, Carlsbad, CA) that stably expresses beta-lactamase reporter gene under the regulation of a NF-kB response element was used. This assay allows measurement of the NFkB pathway activity induced by compounds in a ME-180 cell line. This system quantitates NF-kB activity using a FRET-based assay system where beta-lactamase expression disrupts FRET, allowing for fluorescent measurement of activity. This cell line has been used to screen the Tox21 10K compound library and to identify compounds that induce the NFkB pathway activity.
Tox21 Assay Protocol Summary:
NFkB-bla ME-180 cells were dispensed at 2,000 cells/6 uL of assay medium per well into black wall/clear-bottom 1536-well plates using a Multidrop Combi (ThermoFisher Scientific, Waltham, MA) dispenser. After the assay plates were incubated at 37 C and 5% CO2 for an overnight, 23 nL of compounds dissolved in DMSO, positive controls or DMSO only was transferred to the assay plate by a Pintool station (Kalypsys, San Diego, CA). The assay plates were incubated at 37 C and 5% CO2 for 5 hr. One uL of LiveBLAzer B/G FRET substrate (Life Technologies) was added using a Flying Reagent Dispenser (Aurora Discovery, San Diego, CA) and the plates were incubated at room temperature for 1.5 hr. Fluorescence intensity (405 nm excitation, 460 nm and 530 nm emissions) was measured using an Envision plate reader (PerkinElmer, Shelton, CT).

SMILES	outcome
CCCCCCO	inactive
CC(=O)CCC=C(C)C	inactive
NCCN1CCNCC1	inactive
CCCCOC(=O)c1ccc(N)cc1	inactive
CC1(C)NC(=O)NC1=O	inactive
COc1ccc(N)c(C)c1	inactive
Nc1nc(N)nc(-c2ccccc2)n1	inactive
CC(=O)OC1CC(C)OC(C)O1 (stereo not given)	inactive
C=CC(=O)OCCC(=O)O	inactive
C=C(C)[C@H]1CC=C(C)C(=O)C1	inactive
CN1C(=O)CC[C@H]1c1cccnc1	inactive
CCOCCOCCOCCO	inactive
CC(C)(C#N)c1cc(Cn2cncn2)cc(C(C)(C)C#N)c1	inactive
CC(C)CC(C)O (stereo not given)	inactive
O=C(O)Cn1c(=O)n(Cc2ccc(Br)cc2F)c(=O)c2ccc(Cl)cc21	inactive
CC(C)(Oc1ccc(CCNC(=O)c2ccc(Cl)cc2)cc1)C(=O)O	inactive
COc1ccccc1OCC(O)CO (stereo not given)	inactive
CCCCCCCCCCCC(=O)OC	inactive
OCc1cccc(Oc2ccccc2)c1	inactive
CCO[Si](CCCN)(OCC)OCC	inactive

SMILES	outcome
CNC(=O)Oc1ccc2c(c1)[C@]1(C)CCN(C)[C@@H]1N2C	inactive
C[C@]12CC[C@@H]3c4ccc(O)cc4CC[C@H]3[C@@H]1C[C@@H](O)[C@@H]2O	inactive
OC1C(O)C(O)C(O)C(O)C1O (stereo not given)	inactive
COc1cc(OC)c(C(=O)CCCN2CCCC2)c(OC)c1	inactive
O=C(O)c1ccc(S(=O)(=O)N(Cl)Cl)cc1	inactive
COc1ccc(CCC(C)=O)cc1	inactive
CCCCCCC=O	inactive
C=Cc1ccc(C)cc1	inactive
Nc1ccc(Cl)c(N)c1	inactive
CC(=O)Oc1ccc(C)cc1	inactive
Cc1ccc([N+](=O)[O-])cc1S(=O)(=O)O	inactive
CCCCCCCCCCCCCCCC(=O)OC(C)C	inactive
CSc1ccc(Cl)cc1	inactive
O=S(=O)(O)c1ccc(N=Nc2c(O)ccc3cc(S(=O)(=O)O)ccc23)cc1	inactive
CCCCCCCCCCO	inactive
CN(C)CCOC(=O)COc1ccc(Cl)cc1	inactive
CC1(C)OC[C@@H]2O[C@@]3(C(=O)O)OC(C)(C)O[C@H]3[C@@H]2O1	inactive
O=C1CCCC1	inactive
CCCOC(=O)c1ccccc1	inactive
CC(=O)OCc1ccccc1	inactive

From PubChem BioAssay (Tox21)
